# Measurements: PubChem BioAssay
# Values without a mark were called inactive. For some assays here: Measured potencies and affinities stand elsewhere. Active and inactive are the calls of the source. Unless noted, no rule for the calls is given here.
# Legend:
# [1] = antimalarial activity against Dd2 strain (AID 2302;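 active = growth inhibition above 50% at the single 2 µM test dose, taken to imply half-maximal potency below 2 µM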;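 also: 0% = DMSO untreated growth and 100% = chloroquine plus artemisinin killed control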); settings: P. falciparum Dd2 in RBCs, LDH growth readout, 72 h; at 2 µM; hits give high values
# [2] = HepG2 cytotoxicity, primary screen, cytotoxicity control for P. falciparum antimalarial project, cell-based, ATP luminescence (AID 2303;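 active = inhibition above 50%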;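 also: 0% = DMSO wells and 100% = digitonin-killed cells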); settings: HepG2 viability, 24-48 h, at 10 µM, hits give high values
# [3] = molecular target: L-lactate dehydrogenase (Plasmodium falciparum (isolate CDC / Honduras)) (UniProt Q27743); assay: PfLDH activity inhibition – cell lysate, 3D7 strain, counter-screen for P. falciparum growth inhibition project (AID 2304);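 also: 0% = vehicle and 100% = reference inhibitor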; settings: P. falciparum 3D7 crude extract, LDH APAD/NBT absorbance; at 2 µM; hits give high values
# [4] = inhibition of 3D7 malaria parasite growth – strain 3D7 (AID 2306);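 also: 0% = DMSO wells and 100% = chloroquine plus artemisinin control wells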; settings: P. falciparum 3D7 erythrocytic growth, LDH absorbance, 72 h; at 2 µM; hits give high values
# [5] = molecular target: Calcium-dependent protein kinase 1 (Plasmodium falciparum (isolate 3D7)) (UniProt P62344); assay: PfCDPK1 kinase inhibitors, biochemical, TCAMS library (AID 1159585; cut-off not given, nearly all actives have IC50 up to about 0.98 µM;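 also: inhibitors leave more ATP so luminescence rises with inhibition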); settings: recombinant PfCDPK1, Kinase-Glo ATP depletion luminescence
# [6] = molecular target: Plasmodium falciparum protein kinase 6 (PK6, PF3D7_1337100) (UniProt Q8IDW1); assay: PfPK6 kinase inhibitors, biochemical, TCAMS library (AID 1159586); settings: recombinant PfPK6, Kinase-Glo ATP depletion luminescence
# [7] = molecular target: Protein kinase 7 (PK7), Plasmodium falciparum 3D7 (PF3D7_0213400) (UniProt Q7YTF7); assay: inhibition of Plasmodium PK7 catalytic activity – biochemical, TCAMS antimalarial set, Kinase-Glo luminescence (AID 1159587); settings: recombinant PfPK7, Kinase-Glo ATP depletion luminescence
# [8] = molecular target: Calcium-dependent protein kinase 4 (Plasmodium falciparum (isolate 3D7)) (UniProt Q8IBS5); assay: PfCDPK4 kinase inhibitors, biochemical, TCAMS library (AID 1159588; cut-off not given, nearly all actives have IC50 up to about 0.91 µM); settings: recombinant PfCDPK4, Kinase-Glo ATP depletion luminescence
# Sequence of Calcium-dependent protein kinase 4 (Plasmodium falciparum (isolate 3D7)) (Q8IBS5 whole entry, looked up): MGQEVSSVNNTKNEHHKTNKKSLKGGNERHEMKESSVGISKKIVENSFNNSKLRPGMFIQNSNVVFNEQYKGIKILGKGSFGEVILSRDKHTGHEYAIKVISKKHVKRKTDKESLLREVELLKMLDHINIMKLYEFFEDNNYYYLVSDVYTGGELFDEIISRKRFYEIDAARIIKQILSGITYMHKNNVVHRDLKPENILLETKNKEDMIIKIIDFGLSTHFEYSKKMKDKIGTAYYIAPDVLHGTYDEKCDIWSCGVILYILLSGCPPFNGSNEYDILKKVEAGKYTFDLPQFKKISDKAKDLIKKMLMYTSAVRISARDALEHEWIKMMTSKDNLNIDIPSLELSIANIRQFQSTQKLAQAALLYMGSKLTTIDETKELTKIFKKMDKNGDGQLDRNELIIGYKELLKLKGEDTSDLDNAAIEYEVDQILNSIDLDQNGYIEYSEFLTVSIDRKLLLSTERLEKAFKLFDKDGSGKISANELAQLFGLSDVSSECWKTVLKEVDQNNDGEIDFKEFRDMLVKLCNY
# Sequence of Calcium-dependent protein kinase 1 (Plasmodium falciparum (isolate 3D7)) (P62344 whole entry, looked up): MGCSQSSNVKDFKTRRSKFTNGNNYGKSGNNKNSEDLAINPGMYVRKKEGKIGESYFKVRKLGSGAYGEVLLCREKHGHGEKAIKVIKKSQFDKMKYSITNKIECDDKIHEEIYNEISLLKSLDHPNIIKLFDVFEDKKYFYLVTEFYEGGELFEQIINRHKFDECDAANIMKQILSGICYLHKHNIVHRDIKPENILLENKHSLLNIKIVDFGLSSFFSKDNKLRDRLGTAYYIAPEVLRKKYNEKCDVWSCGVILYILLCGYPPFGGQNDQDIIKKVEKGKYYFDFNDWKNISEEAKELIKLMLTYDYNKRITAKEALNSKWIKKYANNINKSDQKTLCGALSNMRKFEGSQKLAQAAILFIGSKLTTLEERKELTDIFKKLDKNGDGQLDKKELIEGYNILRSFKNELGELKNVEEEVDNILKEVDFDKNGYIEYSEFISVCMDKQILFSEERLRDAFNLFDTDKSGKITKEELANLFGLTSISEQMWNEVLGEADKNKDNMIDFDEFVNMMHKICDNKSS
# Sequence of Plasmodium falciparum protein kinase 6 (PK6, PF3D7_1337100) (Q8IDW1 1-305): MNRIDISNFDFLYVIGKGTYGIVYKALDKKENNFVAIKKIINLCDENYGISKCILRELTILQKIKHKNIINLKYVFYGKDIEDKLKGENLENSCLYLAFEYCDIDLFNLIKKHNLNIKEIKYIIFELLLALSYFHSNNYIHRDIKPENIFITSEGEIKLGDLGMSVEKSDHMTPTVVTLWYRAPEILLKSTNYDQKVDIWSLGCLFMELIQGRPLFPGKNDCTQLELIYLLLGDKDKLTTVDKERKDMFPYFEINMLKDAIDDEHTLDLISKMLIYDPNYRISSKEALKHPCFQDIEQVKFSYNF
# Sequence of Protein kinase 7 (PK7), Plasmodium falciparum 3D7 (PF3D7_0213400) (Q7YTF7 1-343): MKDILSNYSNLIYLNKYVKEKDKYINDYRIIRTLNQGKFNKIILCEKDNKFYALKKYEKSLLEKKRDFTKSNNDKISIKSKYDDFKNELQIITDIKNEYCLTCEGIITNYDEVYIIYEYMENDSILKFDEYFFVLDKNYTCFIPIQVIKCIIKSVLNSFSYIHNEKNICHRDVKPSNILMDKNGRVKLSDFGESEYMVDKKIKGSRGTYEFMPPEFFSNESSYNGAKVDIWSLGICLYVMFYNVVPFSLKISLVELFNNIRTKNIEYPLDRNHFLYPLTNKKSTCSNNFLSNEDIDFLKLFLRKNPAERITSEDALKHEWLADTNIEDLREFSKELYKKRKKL
# Sequence of L-lactate dehydrogenase (Plasmodium falciparum (isolate CDC / Honduras)) (Q27743 whole entry, looked up): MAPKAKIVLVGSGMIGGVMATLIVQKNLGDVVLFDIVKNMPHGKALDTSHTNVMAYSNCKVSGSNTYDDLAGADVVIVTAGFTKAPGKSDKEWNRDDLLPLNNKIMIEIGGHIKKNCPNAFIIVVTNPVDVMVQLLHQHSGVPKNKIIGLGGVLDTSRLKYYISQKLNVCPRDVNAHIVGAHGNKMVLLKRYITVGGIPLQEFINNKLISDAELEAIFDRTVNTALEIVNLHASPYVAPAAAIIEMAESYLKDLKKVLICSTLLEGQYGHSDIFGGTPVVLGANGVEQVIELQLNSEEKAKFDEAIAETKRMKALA
Compound,growth inhibition [1],inhibition [2],inhibition [3],growth inhibition [4],outcome [5],outcome [6],outcome [7],outcome [8]
CN(c1ccc(NC(=O)c2ccc(F)cc2)cc1)C1CCN(Cc2cccc(F)c2)C1 (configuration not stated),74% (active),3%,-2%,81% (active),inactive,inactive,inactive,inactive
OCC1CCN(Cc2cccc(-c3ccc(-c4nc5ccc(C(F)(F)F)cc5[nH]4)s3)c2)CC1,90% (active),-6%,-9%,99% (active),inactive,inactive,inactive,inactive
CCN(CC)CCN(CCN(CC)CC)c1ccc(-c2nc3cc(Cl)c(Cl)cc3[nH]2)cc1,97% (active),9%,2%,101% (active),inactive,inactive,inactive,inactive
Nc1ccc(Nc2ccnc3ccc(C(F)(F)F)cc23)cc1O,59% (active),1%,5%,98% (active),inactive,inactive,inactive,inactive
COc1ccc2nccc(N3CCN(CCNCc4ccc5c(n4)NC(=O)CS5)CC3)c2n1,67% (active),10%,1%,100% (active),inactive,inactive,inactive,inactive
Cc1cc(N(C)CCCN2CCCCC2)nc(Nc2ccc(Cl)cc2)n1,82% (active),7%,-3%,101% (active),inactive,inactive,inactive,inactive
Cc1ccccc1C1CCN(C2CCC(NC(=O)/C=C/c3cccc(C(F)(F)F)c3)CC2)CC1 (configuration not stated),54% (active),96% (active),-4%,100% (active),inactive,inactive,inactive,inactive
CC(C)c1ncc(-c2ccncc2)c(C2CCC(CNC(=O)c3cccnc3)CC2)n1 (configuration not stated),88% (active),-14%,1%,89% (active),inactive,inactive,inactive,inactive
CCOC(=O)c1cn(CC)c2cc(O[C@@H]3CCN(C(=O)OC(C)(C)C)C3)ccc2c1=O,94% (active),13%,-8%,97% (active),inactive,inactive,inactive,inactive
O=C(Nc1ccc(Cn2ncc(N3CCCNCC3)c(Cl)c2=O)cc1)Nc1ccc(C(F)(F)F)cc1,58% (active),12%,4%,90% (active),inactive,inactive,inactive,inactive
O=C(Nc1ccc(-c2cccc(-c3nc4ccccc4[nH]3)c2)cc1)Nc1ccc(Cl)c(Cl)c1,80% (active),61% (active),-2%,101% (active),inactive,inactive,inactive,inactive
CC1CN(CC(O)Cn2c3ccc(Br)cc3c3cc(Br)ccc32)CC(C)O1 (configuration not stated),100% (active),-1%,3%,102% (active),inactive,inactive,inactive,inactive
O=C(Cn1c(CCc2cccc(F)c2F)cc(=O)c2cccnc21)N(CCN1CCCC1)Cc1ccc(-c2ccc(C(F)(F)F)cc2)cc1,64% (active),48%,-3%,99% (active),inactive,inactive,inactive,inactive
Cc1cc(OCC2CCCO2)c2cc(NC(=O)C(=O)Nc3ccc4nc(C)cc(OCC5CCCO5)c4c3)ccc2n1 (configuration not stated),32%,7%,-4%,96% (active),inactive,inactive,inactive,inactive
CCN(CC)CC(O)c1cc(-c2ccc(OC)cc2)nc2cc(Cl)ccc12 (configuration not stated),98% (active),12%,-10%,99% (active),inactive,inactive,inactive,inactive
COc1cc2nc(Nc3ccc(N4CCOCC4)cc3)nc(N)c2cc1OC,10%,8%,-3%,95% (active),inactive,inactive,inactive,inactive
COc1ccc(C(=O)NCc2ccccc2-c2ccc(C(C)(C)C)cc2)cc1O,97% (active),10%,1%,99% (active),inactive,inactive,inactive,inactive
COc1cc2cc(C(=O)Nc3ccccc3)c(N)nc2cc1OC,-2%,0%,-1%,90% (active),inactive,inactive,inactive,inactive
CCOc1cccc(C(=O)Nc2ccc(-c3nc4ccccc4[nH]3)cc2)c1,30%,40%,-1%,96% (active),inactive,inactive,inactive,inactive
